Assay outcomes from PubChem BioAssay.
This is a sample that favours compounds with a hit; in the whole collection about 4.5% have one here.
HDAC3 inh – HDAC3 deacetylase inhibitors, primary screen, biochemical, fluorescence, cell-free homogeneous. Histone deacetylase 3 (Homo sapiens), O15379. recombinant HDAC3, fluorogenic peptide/trypsin coupled. inhibition, % at 8.3 µM. actives 0.15% (n = 320,000). AID 2718, 2010; in the data active = inhibition above about 26%, passing the limit was not always enough; inconclusive = no clear call, values can overlap the other calls
Rtt109 Vps75 – inhibitors of C. albicans Rtt109/Vps75 HAT, primary screen, biochemical, ThioGlo CoA-SH fluorescence, plate reader | purified Rtt109/Vps75, 4 h | inhibition, % at 34.9 µM | actives 0.16% (n = 330,000) | AID 540336, 2011;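 active = inhibition of at least 50% in every replicate; inconclusive = best replicate reaches 50% inhibition but some replicates fall short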
GRK2 inh – compounds blocking aptamer binding on GRK2 – biochemical, human GRK2, bead flow cytometry, HTS, primary screen; Beta-adrenergic receptor kinase 1 (Homo sapiens), P25098; FAM-aptamer displacement from GRK2; inhibition of aptamer binding, % at 10 µM; actives 0.59% (n = 330,000); AID 488847, 2010;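 active = inhibition of aptamer binding above 40%, roughly 3 SD of noise, on plates passing a quality check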;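 also: median bead fluorescence of bound FAM aptamer so fluorescent compounds give negative values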
Target sequence (P25098 whole entry, looked up): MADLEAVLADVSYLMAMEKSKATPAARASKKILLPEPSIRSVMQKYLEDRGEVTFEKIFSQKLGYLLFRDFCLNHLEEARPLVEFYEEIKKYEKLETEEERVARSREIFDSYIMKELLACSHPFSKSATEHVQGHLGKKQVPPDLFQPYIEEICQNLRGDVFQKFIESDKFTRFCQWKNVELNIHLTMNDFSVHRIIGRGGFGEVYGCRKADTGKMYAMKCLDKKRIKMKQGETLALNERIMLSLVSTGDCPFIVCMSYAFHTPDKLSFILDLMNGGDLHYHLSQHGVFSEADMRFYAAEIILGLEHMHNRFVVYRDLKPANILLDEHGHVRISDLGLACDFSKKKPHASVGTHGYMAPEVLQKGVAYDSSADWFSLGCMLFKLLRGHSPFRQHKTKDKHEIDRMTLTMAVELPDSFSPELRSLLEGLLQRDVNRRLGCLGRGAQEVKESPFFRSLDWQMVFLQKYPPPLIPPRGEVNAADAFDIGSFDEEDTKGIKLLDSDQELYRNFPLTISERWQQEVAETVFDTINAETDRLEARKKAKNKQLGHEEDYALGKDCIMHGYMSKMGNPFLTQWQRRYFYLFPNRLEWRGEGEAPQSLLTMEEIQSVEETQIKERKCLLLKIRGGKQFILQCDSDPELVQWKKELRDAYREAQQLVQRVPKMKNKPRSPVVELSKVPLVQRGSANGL
Efflux pump mplx – inhibitors of Candida efflux pumps in yeast, primary screen, S. cerevisiae, Nile Red, multiplex; actives 0.44% (n = 330,000); inhibition, % at 10 µM; S. cerevisiae Candida pump triplex;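 active = plate passing quality check with inhibition over a set limit, or well fluorescence over plate mean plus 4 SD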;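 also: Nile Red retained in pooled yeast measured as flow cytometry median fluorescence; higher means more Nile Red kept so more efflux inhibition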
ALR inh – inhibitors of human ALR sulfhydryl oxidase, primary screen, biochemical, H2O2 detection, HRP-luminol luminescence, single point; AID 485317, 2010; actives 3.8% (n = 290,000); FAD-linked sulfhydryl oxidase ALR (Homo sapiens), P55789; purified ALR, DTT oxidation; inhibition, % (test concentration not listed);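 active = mean replicate inhibition above about 79%, with every replicate also reaching it, limit read from the data; inconclusive = only one of the two criteria met; inactive = mean below limit and not every replicate reaching it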
Rce1 inh – yeast Rce1p protease inhibitors, primary screen, biochemical, fluorescence, cell-free homogeneous | AID 2563, 2010 | actives 0.27% (n = 290,000) | yeast membranes, quenched prenylated peptide cleavage fluorescence | CAAX prenyl protease 2 (Saccharomyces cerevisiae (strain ATCC 204508 / S288c)), Q03530 | calls only;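 active = fall in fluorescence gain of 50% or more versus controls, with final raw signal at or below 3038400; inconclusive = same 50% fall but final raw signal above 3038400; inactive = fall in fluorescence gain under 50%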
A number is an active result; - = inactive; ? = inconclusive; . = no result given; + = active, no number.

SMILES	HDAC3 inh	Rtt109 Vps75	GRK2 inh	Efflux pump mplx	ALR inh	Rce1 inh
CC(=O)N/C(=C\c1ccccc1)C(=O)OC/C=C/c1ccccc1	-	-	-	-	-	-
O=C(NNC(=S)NC1CCCCC1)c1cccs1	-	-	-	-	?	-
COc1ccc(Nc2nc3ccccc3n2C)cc1	-	-	-	-	76.5	-
Nc1c(C(=O)N2CCOCC2)sc(=S)n1-c1ccccc1	-	-	-	-	92.6	-
CNc1nnc(SCC(=O)c2c(N)n(C3CC3)c(=O)[nH]c2=O)s1	.	-	.	.	.	.
COc1ccccc1CNS(=O)(=O)CCNCc1ccco1	.	-	.	.	.	.
COc1ccc(S(=O)(=O)CCC(=O)NC2CCCCC2)cc1	-	-	-	-	-	-
CC(=O)Nc1ccc(S(=O)(=O)N(C)c2ccc(O)cc2)cc1	-	-	-	-	98	-
Cc1ccc(NC(=O)CN2C(=O)S/C(=C/c3ccc(-c4cccc(C(=O)O)c4)o3)C2=O)cc1	.	-	.	.	.	.
COc1cc(CNc2ccc(C)c(C)c2)cc(OC)c1OC	-	-	-	-	97	-
CCOC(=O)C(=O)NNc1ccc(F)cc1	-	.	-	-	98.9	-
CCN(CC)c1ccc(CN(C(=O)c2ccco2)C2CCS(=O)(=O)C2)cc1 (stereo not drawn)	-	-	-	-	99	.
CC(=O)c1c(C)nn(C(=O)c2cccs2)c1C	41	-	-	-	-	-
COc1ccc(C(=O)/C=C2\Sc3ccccc3N2C)cc1	-	-	-	-	-	-
Cc1ccc(N2C(=O)CC(NNC(=O)c3cccc(S(=O)(=O)N4CCCC4)c3)C2=O)cc1 (stereo not drawn)	-	-	-	-	95	-
Cc1cnc(SCCc2ccncc2)nc1C	-	.	-	-	98.6	-
Cc1ccc2[nH]c3c(N4CCN(Cc5ccccc5)CC4)ncnc3c2c1	-	-	-	-	-	-
Cc1ccc(S(=O)(=O)N2CC(C)N(C(=O)N3CCOCC3)C2C)cc1 (stereo not drawn)	-	-	-	-	-	-
O=C(NNC(=O)c1ccccc1OCc1ccccc1Cl)c1csc(N2CCOCC2)n1	-	-	-	-	-	-
O=C1C(Nc2ccccc2)=C2CCCC=C2N1c1ccccc1	-	-	-	-	102	-
O=C(O)CCCn1c(O)c(C=C2N=c3ccccc3=N2)sc1=S	-	-	-	-	-	-
Nc1nc(SCc2ccc(F)cc2)ns1	-	-	-	-	98.1	-
C[C@]12CC[C@H](O)CC1=CCC1C2CC[C@@]2(C)C1CC[C@@H]2NC(=O)[C@@H](N)Cc1cnc[nH]1 (stereo partly drawn)	.	-	.	.	.	.
O=c1cc(CNc2cc(Cl)ccc2Cl)nc2sccn12	-	-	-	-	-	-
Cc1cccc(-n2c(O)c(/C=N/NC(=O)c3ccccc3Cl)c3ccccc3c2=O)n1	?	64	-	-	96	-
SMILES	HDAC3 inh	Rtt109 Vps75	GRK2 inh	Efflux pump mplx	ALR inh	Rce1 inh
CC1CCCN(CCCOc2ccccc2-c2ccccc2)C1 (stereo not drawn)	.	-	.	.	.	-
O=C(C1=C(O)/C(=C/c2ccc(O)cc2)CCC1)C(F)(F)F	-	-	-	-	99	-
CCN(CCCNC(=O)C1CCC(=O)N1Cc1ccc(F)cc1)c1cccc(C)c1 (stereo not drawn)	-	-	-	-	99	-
Oc1ccccc1C=NC1=NN(c2cccc(C(F)(F)F)c2)CC1	?	-	-	-	78	-
Cc1cc(-c2nc3ccccc3[nH]2)ccc1N	-	-	-	-	98	-
Fc1ccc2nncc(SCc3ccccc3Cl)c2c1	.	-	.	.	.	.
Nc1nc(SCc2ccc(Cl)cc2Cl)ns1	-	-	-	-	98.6	-
COc1cc(C2N=C(c3ccccc3)NO2)cc(Br)c1O (stereo not drawn)	-	-	-	-	98	-
COc1ccc(C(C#N)=C2C=CC(=NO)C=C2)cc1	-	-	-	-	96.4	-
CCn1c(SCC(=O)Nc2ccc(OC)c(OC)c2)nc2c(c1=O)SCC2	.	-	-	-	99	-
O=C(O)c1ccc(N=N/C(=N\Nc2ccc(C(=O)O)cc2)c2ccccc2)cc1	-	-	-	-	97.7	-
CCn1c(N)c(C(N)=O)sc1=S	-	-	-	-	97.6	-
CCc1c(O)nc(SCC(=O)Nc2ccc(C)cc2)n(C2CCCCC2)c1=O	-	-	-	-	98	-
O=C(CSc1nc2ccccc2s1)Nc1ccc2c(c1)oc1ccccc12	-	-	-	-	-	-
Nc1nc(NCCCN2CCOCC2)nc(Nc2ccccc2F)c1[N+](=O)[O-]	-	-	-	-	-	-
CCOC(=O)CNC(=O)c1cccnc1	-	-	-	-	-	-
COc1ccc(-c2cn3c4c(sc3n2)CCCC4)cc1	-	-	-	-	96.2	-
NS(=O)(=O)c1ccc(Nc2nc(-c3ccc(O)cc3O)cs2)cc1	-	-	-	-	99	.
O=C(O)C1CCC(Cn2c(SCc3cc(=O)n4cc(Cl)ccc4n3)nc3ccsc3c2=O)CC1 (stereo not drawn)	-	.	-	-	-	-
Cc1ccc(C2=NS(=O)(=O)N(C)C(C(=O)Nc3cc(C)n(CC(=O)N4CCC(C)CC4)n3)=C2)cc1	-	?	-	-	-	-
COc1ccccc1-c1cc(C(F)(F)F)nc(S(C)(=O)=O)n1	-	-	-	-	91	-
CCn1c(=O)c2cc(C(=O)NCCCOC)sc2c2ccccc21	-	-	-	-	-	-
Cc1noc(NS(=O)(=O)c2ccc(NC(=O)c3ccoc3C)cc2)c1C	-	-	-	-	-	-
CCOc1ccc(C(=O)/C=C/c2ccc(OC)c(OC)c2)cc1	-	-	-	-	97	-
COc1ccc(CN(C(=O)CCC(=O)Nc2cc(C)on2)C(C(=O)NC(C)(C)C)c2cccc(OC)c2OC)cc1 (stereo not drawn)	-	-	-	-	-	-
O=C(COc1ccc(Cl)cc1Br)OCC(=O)c1ccc[nH]1	-	-	-	-	-	.
CCc1c(O)nc(SCC(=O)Nc2cc(C)on2)n(-c2ccccc2)c1=O	-	-	-	-	97	-
O=C(OCC(=O)N1CCc2ccccc2C1)c1c(F)cccc1Cl	-	-	-	-	.	.
Cc1cc(Cl)ccc1OCCCC(=O)OCC(=O)Nc1cccc(S(N)(=O)=O)c1	-	-	-	-	.	.
COc1ccc(N2CCN(C(=O)CCc3nnc4ccc(N5CCCC5)nn34)CC2)cc1	-	-	-	-	?	-
